Compound activity from PubChem.
The entries come from a sample that favours hits as a whole.
Dicer inh = inhibitors of human Dicer processing of pre-microRNA | Q9UPY3 | cat-ELCCA pre-miR-21 Dicer processing, chemiluminescence; active compounds read high | z-score at 25 µM | hit rate 6% among 47,000 | AID 1347074; in the data active means z-score above about 3, passing the limit was not always enough;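 further: plate controls were vehicle for no effect and no enzyme for full effect; higher signal means more uncleaved substrate so more Dicer inhibition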
* = called active by the depositor.

SMILES | Dicer inh
CC(C)c1ccc(S(=O)(=O)N(C(=O)c2cccnc2)c2ccc3oc(=O)sc3c2)cc1 | 2.7
CCc1cn(C(=O)c2ccccc2F)nc1-c1c(F)cccc1F | -1
Cn1c2c(c(=O)n(C)c1=O)C(c1ccsc1)C1=C(N2)c2ccccc2C1=O (centres undefined) | 7.8*
O=C1CCC(=O)N1CNc1c(F)cccc1F | 0.95
O=C(O)CN1C(c2ccccc2O)Nc2ccc(Br)cc2C1c1ccccc1 (centres undefined) | 3.1*
Cc1nc2ccccc2n1CCN1CCOCC1 | -0.46
Cc1ccc(CNc2oc(COc3ccc(F)cc3)nc2C#N)cc1 | -8
CN(NC(=O)c1ccc(Cl)cc1)c1ncccc1[N+](=O)[O-] | 1.5
COc1ccc(NC(=O)Nc2ccc(OC(F)(F)F)cc2)c(OC)n1 | 0.18
Cn1c(=O)c2c(nc(Cl)n2Cc2ccc(C(C)(C)C)cc2)n(C)c1=O | 16
CC(=O)c1ccc(C#CC(C)(C)O)s1 | -0.68
CC(C)(C)C1=CC(=O)C=C(C(C)(C)C)C1=O | -0.75
CCOC(=O)CC(=O)CSc1nc(N)c2c3c(sc2n1)CCCC3 | 5.5*
O=C(Nc1ccc(OCc2ccccc2)cc1)Nc1ccccc1Oc1ccccc1 | -2.2
COC(=O)C1=NN(c2ccccc2OC)C2C(=O)N(c3ccc(Br)cc3)C(=O)C12 (centres undefined) | -3.9
O=C(C1=C(O)C(=O)N(CCCN2CCOCC2)C1c1cccnc1)c1ccco1 (centres undefined) | -0.25
CC(C)c1nnc(NCC(C)(C)C)s1 | -0.25
O=C(Cn1c(NCCO)nc2ccccc21)c1cccc2ccccc12 | 4.2*
CCN(/C=C/c1nnnn1-c1ccc(Cl)cc1)c1ccccc1 | 3.2*
Cc1nc2ccc([N+](=O)[O-])cc2nc1C | -0.66
CCOc1cc(C2C(C#N)=C(N)Oc3c2ccc2ccccc32)ccc1O (centres undefined) | 7.2*
CCCOc1ccc(-c2cn3ccccc3n2)cc1 | 3.9*
Cc1csc2nc(CN3CCOCC3)[nH]c(=O)c12 | -0.93
O=C1CC(NCCc2c[nH]c3ccc(Cl)cc23)C(=O)N1c1cccc2ccccc12 (centres undefined) | 2.1
O=C1C2ON(c3ccccc3)C(c3ccc(F)cc3)C2C(=O)N1Cc1ccccc1 (centres undefined) | 0.11
SMILES | Dicer inh
O=C(CCc1ccncc1)NNC(=O)N1Cc2ccccc2Oc2ccc(Cl)cc21 | 3.1*
COc1ccc(/C(O)=C2/C(=O)C(=O)N(CCCN3CCOCC3)C23C(=O)N(C)c2ccccc23)cc1 (centres undefined) | 1.9
O=C(Nc1cccnc1)c1cc(-c2ccc(Cl)cc2)oc1C(F)(F)F | 0.08
Cc1cc(F)ccc1S(=O)(=O)Nc1ccc2oc(=O)sc2c1 | 7.8*
O=S1(=O)N=C(Nc2nc(-c3ccc(Cl)cc3)cs2)c2ccccc21 | -1.5
COc1ccccc1N1CCN(C(=S)NC(C)(C)C)CC1 | 0.26
CCOC(=O)c1cnc(SCC(=O)c2ccc(-c3ccccc3)cc2)nc1N | 1.3
COc1ccc(CCNC(=S)Nc2ccc(S(=O)(=O)N3CCCCC3)cc2)cc1OC | -0.06
COc1ccc(S(=O)(=O)N(C(=O)C(C)C)c2ccc3oc(=O)sc3c2)cc1 | 0.09
O=C(Nc1ccc(Cl)cc1)c1cc2n(n1)C(C(F)(F)F)CC(c1ccco1)N2 (centres undefined) | 1.4
O=C(Nc1ccccc1SCc1cc([N+](=O)[O-])cc2c1OCOC2)c1ccc(Cl)cc1 | -0.22
Cc1ccc(Cn2nc(C)c(NC(=O)c3nc4nc(C)cc(C(F)F)n4n3)c2C)cc1 | -0.06
CN1Cc2cccc(C(=O)O)c2C1=O | -0.81
O=C(Nc1ccccc1)c1ccc2ccccc2c1O | 0.47
COc1cc(C(=O)NS(=O)(=O)c2ccccc2C)ccc1Cc1cn(C)c2ccc(NC(=O)OC3CCCC3)cc12 | 4.3*
CCc1ccc(CNc2nc3ccccc3n2C)cc1 | 3.4*
COc1ccc(CCN2C(=O)C(Oc3ccccc3)C2c2ccc3c(c2)OCO3)cc1 (centres undefined) | 3.4*
COc1cc2c3c(c1OC)C1(C=CC(=O)C=C1)CC3N(S(=O)(=O)c1ccc(C)cc1)CC2 (centres undefined) | 0.98
CC(C)n1c(NCCO)nc2ccccc21 | -0.94
O=S1(=O)CCC(S(=O)(=O)N2CCOCC2)C1 (centres undefined) | -1.4
CCSCCOC(=O)C1=C(C)NC2=C(C(=O)CC(c3cccs3)C2)C1c1ccc2c(c1)OCO2 (centres undefined) | 0.75
Cc1cccc(NC(c2ccc(F)cc2)c2ccc3ccc(C)nc3c2O)n1 (centres undefined) | -0.14
Cc1onc(-c2ccccc2)c1C(=O)NNC(=O)c1nc(-c2cccs2)no1 | -1.3
COc1ccc(/C=N/O)cc1OC1CCCC1 | 1.3
COCCCN1C(=O)C(=O)/C(=C(/O)c2ccc(C)cc2)C1c1ccc(O)c(OC)c1 (centres undefined) | -1.2
SMILES | Dicer inh
O=C1CC(Nc2ccc(Oc3ccccc3)cc2)C(=O)N1c1ccc(F)cc1 (centres undefined) | 0.96
COc1ccc(-c2noc(CSc3nc4ccccc4[nH]3)n2)cc1OC | 3.2*
CCOc1ccccc1Nc1cc(C)nc2ccc(OC)cc12 | 1.7
CC(C)(C)NC(=O)c1nn2c(c1Br)NC(c1ccccc1)CC2C(F)(F)F (centres undefined) | -0.07
Oc1ccccc1-c1nc(/C=C/c2ccc(Cl)cc2)no1 | 6.7*
COC(=O)C1=C(C)NC2=C(C(=O)CC(c3ccccc3)C2)C1c1ccccc1OC(C)C (centres undefined) | 0.57
Clc1ccccc1N/N=C/Cc1nnnn1-c1ccccc1 | 0.48
Cc1ccc(CNc2nc3ccccc3n2CCN2CCOCC2)cc1 | 1.6
O=C1/C(=C/c2ccc(Cl)cc2)N=C(c2ccccc2)N1CCc1ccc(Cl)cc1 | 4.2*
Cc1cc(N)n2nc(C)c(-c3ccc(Cl)cc3)c2n1 | 1.8
Cc1ccnc(NS(=O)(=O)c2ccc(Br)cc2)c1 | 2.6
COCCN1C(=O)C(=O)/C(=C(\O)c2ccc(C)cc2)C12C(=O)N(C)c1ccccc12 (centres undefined) | -0.78
CCOC(=O)NNC(=S)Nc1cccc(C(F)(F)F)c1 | -0.65
COc1ccc(NS(=O)(=O)c2ccc3c4c(cccc24)C(=O)N3)cc1 | 0.18
CCOC(=O)c1cnc2cc(Cl)c(F)cc2c1N1CC(C)OC(C)C1 (centres undefined) | 11*
COc1ccc(OC)c(S(=O)(=O)N2CCCCC2)c1 | -0.62
CCOc1ccc(/C(O)=C2/C(=O)C(=O)N(CCOC)C23C(=O)N(C)c2ccccc23)cc1 (centres undefined) | 4.1*
CCOC(=O)NNC(=S)NC1CC2C=CC1C2 (centres undefined) | -0.48
Cc1ccccc1C1NC(=O)c2c(sc3c2CCN(C)C3)N1 (centres undefined) | 0.05
COc1cc(C2NC(C(=O)O)CS2)ccc1OCc1ccc(Cl)cc1 (centres undefined) | -0.86
Cc1noc(C)c1NC(=O)NC1CCCc2ccccc21 (centres undefined) | -0.44
Cc1ccc(-c2cc3ncc(C(=O)c4cc(F)ccc4O)cn3n2)cc1 | -1.5
CCOC(=O)c1cc(C)nn1-c1nc2ccc(Cl)cc2s1 | 2.5
Cc1cccc2nc(CSc3nnnn3-c3ccccc3)cn12 | 6.5*
Cc1cc(=O)n2[nH]c(-c3cccs3)cc2n1 | -0.3
CCCCSC1=C(C#N)C(=O)NC(c2ccccc2O)S1 (centres undefined) | 0.9
COc1ccc(-c2[nH]ncc2/C=C(\C#N)S(C)(=O)=O)cc1 | -0.1
CC(C)c1ccc(CNc2nc3ccccc3n2C)cc1 | 2.6
